Experiment [1] deals with Peroxisome proliferator-activated receptor gamma (Homo sapiens) (UniProt P37231). Kind of experiment: qHTS assay for small molecule agonists of peroxisome proliferator-activated receptor gamma signaling (AID 588536; active means well fitted curve in the direction sought with a large enough effect in the signal ratio, with a control signal flat, not every such curve was filed as active; the % refers to the signal ratio;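 further: 0% = DMSO basal wells and 100% = rosiglitazone at 2 µM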). In a few lines:
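PPAR-gamma-UAS-bla HEK293 cells in medium with 1% charcoal/dextran-treated FBS were exposed to compounds for 16 h at 37 C. Beta-lactamase activity was read with CCF4 substrate (405 nm excitation, 460/530 nm emission).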
On the technique in general: In qHTS, concentration-response curves come from the screen itself.

The target is the same in experiment [2]. Put plainly: qHTS assay for small molecule antagonists of peroxisome proliferator-activated receptor gamma signaling (AID 588537; active means well fitted inhibition curve with a large enough effect in the signal ratio, with a control signal flat, not every such curve was filed as active; the % refers to the signal ratio;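 further: reporter cells co-stimulated with 50 nM rosiglitazone agonist during compound treatment; % of control where 0% means no effect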). A digest of the protocol: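 Step one: plate 3000 HEK293 UAS-bla cells per well in medium with 1% stripped serum and hold 6-6.5 h at 37 C. Step two: add compound and 50 nM agonist for 16 h. Step three: CCF4 loading, fluorescence read.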

A short description of experiment [3]: qHTS assay for small molecule agonists of retinoid X receptor alpha signaling (AID 588544; calls by dose curve; further: potency means the concentration at half of the fitted maximal effect;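 on activation: 0% = DMSO basal wells and 100% = reference agonist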). Conditions: HEK293T RXRa-UAS-bla, beta-lactamase reporter, 18 h; 530 nm emission.
In experiment [4] the target is Retinoic acid receptor RXR-alpha (Homo sapiens) (UniProt P19793). The description is as above.
Experiment [5] addresses Thyroid hormone receptor beta (Homo sapiens) (UniProt P10828). Kind of experiment: qHTS assay for small molecule agonists of thyroid hormone receptor beta signaling (AID 588545; calls by dose curve). In a few lines: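 Cells (2500/well) were seeded, incubated 4 hrs at 37 C, dosed with a compound series, incubated 18 hrs, loaded with CCF4 dye for 2 hrs at RT, then read for fluorescence. Data were scaled between DMSO (0%) and 10 nM T3 (100%).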

A short description of experiment [6]: qHTS assay for small molecule antagonists of retinoid X receptor alpha signaling (AID 588546; active means well fitted inhibition curve with a large enough effect in the signal ratio, with a control signal flat, not every such curve was filed as active; the % refers to the signal ratio;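 further: cells stimulated with 9-cis-retinoic acid as agonist; on the % scale 0 is the no-effect control and ±100 the full control effect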). The note with it: HEK293T RXRa-UAS-bla, beta-lactamase ratio, antagonist mode; measured here: W530 green channel, cytotoxicity proxy. A digest of the protocol:
(§1)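 Beta-lactamase reporter inhibition, read as CCF4 fluorescence ratio (ex 405, em 460/530 nm) after 2 h at RT. HEK293T UAS-bla cells, 2500/well, were stimulated with 9-cis-RA at 500 or 100 nM final alongside test compound for 18 h at 37 C.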

For experiment [7], the target named is Retinoic acid receptor RXR-alpha (Homo sapiens) (UniProt P19793). The experiment is described as above. Conditions: HEK293T RXRa-UAS-bla, beta-lactamase ratio, antagonist mode. A digest of the protocol:
as §1

Experiment [8] can be described thus: qHTS assay for small molecule activators of the nuclear factor-kappa B (NF-kB) signaling pathway (AID 651749; active means well fitted activation curve with a large enough effect in the signal ratio; the % refers to the signal ratio; further: series mostly up to about 77 µM; % of control where 0% means no effect). The note with it: NF-kB-bla ME-180 cells, beta-lactamase FRET ratio, 16 h; activation: stronger effect = higher value. In a few lines: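 Incubation lasted 16 hr at 37C in 5% CO2 after 23 nL compound addition to ME-180 NF-kB-bla cells. Activation appears as beta-lactamase-mediated FRET loss.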

Experiment [9] has as its target Peroxisome proliferator-activated receptor alpha (Homo sapiens) (UniProt Q07869). Put plainly: qHTS assay for small molecule agonists of the peroxisome proliferator-activated receptor alpha (PPARalpha) signaling pathway (AID 651778). Further: % of control where 0% means no effect. Conditions: PathHunter PPARalpha complementation, chemiluminescence, 6 h; max response: stronger effect = higher value. A digest of the protocol:
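Enzyme-fragment complementation assay in which ligand-bound PPARalpha translocates and forms an active enzyme that generates chemiluminescence. Cells were plated overnight, exposed to compound for 6 hr at 37 C, and then given detection reagent for 60 min at room temperature.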

A short description of experiment [10]: qHTS assay for small molecule agonists of the antioxidant response element (ARE) signaling pathway measured by Nrf2-dependant transcriptional activity (AID 720636; active means well fitted curve in the direction sought with a large enough effect in the repeat runs; an effect the other way counts as inactive or inconclusive; further: % of control where 0% means no effect). A digest of the protocol: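 ARE-luc HepG2 cells carrying an Nrf2-responsive luciferase reporter, in medium with 1% dialyzed FBS, exposed to compound for 16 hr at 37 C, 5% CO2. Luminescence read 30 min after ONE-Glo addition.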

The nature of experiment [11]: qHTS assay for small molecule agonists of the antioxidant response element (ARE) signaling pathway measured by Nrf2-dependant transcriptional activity - cell viability counter screen (AID 720653; active means well fitted curve in the direction sought with a large enough effect in the repeat runs; an effect the other way counts as inactive or inconclusive; further: on the % scale 0 is the no-effect control and ±100 the full control effect). Conditions: ARE-bla HepG2 viability, CellTiter-Glo ATP luminescence, 16 h; max response: stronger effect = lower value. In a few lines:
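ARE-bla HepG2 cells treated with compounds for 16 h at 37C; this counter screen measures viability as intracellular ATP by CellTiter-Glo luminescence after 30 min at room temperature.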

Experiment [12] is described as follows: qHTS assay for cell viability of HEK293 cells (AID 743288). Further: on the % scale 0 is the no-effect control and ±100 the full control effect; nearly all actives have a fitted effect of over 50% in size. Conditions: ATP luminescence (CellTiter-Glo), 18 h; max response: stronger effect = lower value. In a few lines:
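Environmental chemicals tested in qHTS format against parental HEK293 cells; 18 h treatment, 37 C; read-out ATP luminescence (CellTiter-Glo), 30 min RT development.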

The nature of experiment [13]: qHTS assay for cell viability of the p53RE-bla HCT-116 cell line (AID 743292). Further: on the % scale 0 is the no-effect control and ±100 the full control effect; nearly all actives have a fitted effect of over 55% in size. In a few lines: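 CellSensor p53RE-bla HCT-116 cells (4,000/well) pre-incubated 5 h at 37 C, then exposed to compounds in DMSO for 16 h at 37 C. Viability read as ATP content by CellTiter-Glo luminescence after 30 min at room temperature.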
Experiment [14] deals with Nuclear receptor subfamily 1 group I member 2 (Rattus norvegicus) (UniProt Q9R1A7). Put plainly: qHTS assay for small molecule activators of the rat pregnane X receptor (rPXR) signaling pathway (AID 651751; call rule not given here; further: 0% is about no effect). Conditions: rPXR reporter cells, luciferase (One-Glo), 24 h.
Experiment [15] can be described thus: qHTS assay for small molecule activators of the human pregnane X receptor (PXR) signaling pathway (AID 720659; call rule not given here; further: 0% is about no effect).
A short description of experiment [16]: qHTS assay for small molecule activators of the p53 signaling pathway (AID 651743; active means well fitted activation curve with a large enough effect in the signal ratio, not every such curve was filed as active; the % refers to the signal ratio; further: series mostly up to about 92 µM; % of control where 0% means no effect). The note with it: HCT-116 p53RE-bla, beta-lactamase FRET ratio, 16 h; activation: stronger effect = higher value. A digest of the protocol: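 HCT-116 p53RE-bla, 4,000 cells/well; 5 h settle; cpd/DMSO 16 h, 37 C; LiveBLAzer B/G 2 h RT; fluorescence intensity.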
Experiment [17] in a line: qHTS assay for environmental chemicals that activate the Aryl hydrocarbon Receptor (AhR) signaling pathway (AID 651777). Further: % of control where 0% means no effect; nearly all actives have a fitted effect of over 15% in size. Conditions: 1A2-DRE human hepatoma cells, luciferase, 24 h; activation: stronger effect = higher value. In a few lines:
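Human hepatoma 1A2-DRE cells stably carrying a DRE/CYP1A2 promoter–luciferase reporter, 1,200 cells/well, exposed to compound 24 hr at 37 C. Luciferase read by One-Glo luminescence after 30 min at room temperature; increased signal marks AhR activation.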

Experiment [18] can be described thus: qHTS assay for small molecule antagonists of peroxisome proliferator-activated receptor delta signaling (AID 588535).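 Further: cells co-treated with a PPAR-delta agonist as stimulator during compound exposure.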 Conditions: HEK293T PPARd-UAS-bla, beta-lactamase FRET ratio, 18 h; 460 nm channel. In a few lines:
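Cells were seeded at 4000 per well in assay medium containing 2% charcoal/dextran FBS and held 5 hrs at 37 C. Compounds were then added for 18 hrs. CCF4 substrate was applied for 2 hrs at room temperature before fluorescence reading.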

Experiment [19] has as its target Vitamin D3 receptor (Homo sapiens) (UniProt P11473). Kind of experiment: qHTS assay for small molecule agonists of vitamin D receptor signaling (AID 588543; calls by dose curve;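 further: 0% = DMSO basal and 100% = reference agonist control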). In a few lines:
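β-lactamase reporter, VDR-UAS-bla HEK293T, agonist mode. Cells plated 5 h at 37 °C, compound titration 16 h at 37 °C, CCF4 dye 2 h RT, ratio 460/530 nm. Hill fit → EC50, efficacy vs 50 nM 1α,25-(OH)2D3.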

Experiment [20] has the same target. Kind of experiment: qHTS assay for small molecule antagonists of vitamin D receptor signaling (AID 588541; calls by dose curve;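 further: receptor activated by calcitriol during compound treatment; series mostly up to about 77 µM; on the % scale 0 is the no-effect control and ±100 the full control effect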). A digest of the protocol: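 VDR-UAS-bla HEK293T cells in 2% charcoal-stripped FBS were stimulated with 1-alpha,25-dihydroxyvitamin D3 (3 nM final) plus compound for 16 h at 37 C. The beta-lactamase CCF4 readout was normalized to 50 nM agonist and DMSO, and Hill fits gave IC50.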

Structures are written as SMILES. Records with an inconclusive call do not appear. Calls of active or inactive are those of the source. Unless noted, the call rests on the fitted dose curve; in most records, active means well fitted curve in the direction sought with a large enough effect; inconclusive means small, poorly fitted or top-dose-only effect, or another doubt; inactive means no such curve, though single readings can be large; an effect the other way counts as inactive or inconclusive.

Retinoic acid receptor RXR-alpha (Homo sapiens), sequence (P19793 whole entry, looked up): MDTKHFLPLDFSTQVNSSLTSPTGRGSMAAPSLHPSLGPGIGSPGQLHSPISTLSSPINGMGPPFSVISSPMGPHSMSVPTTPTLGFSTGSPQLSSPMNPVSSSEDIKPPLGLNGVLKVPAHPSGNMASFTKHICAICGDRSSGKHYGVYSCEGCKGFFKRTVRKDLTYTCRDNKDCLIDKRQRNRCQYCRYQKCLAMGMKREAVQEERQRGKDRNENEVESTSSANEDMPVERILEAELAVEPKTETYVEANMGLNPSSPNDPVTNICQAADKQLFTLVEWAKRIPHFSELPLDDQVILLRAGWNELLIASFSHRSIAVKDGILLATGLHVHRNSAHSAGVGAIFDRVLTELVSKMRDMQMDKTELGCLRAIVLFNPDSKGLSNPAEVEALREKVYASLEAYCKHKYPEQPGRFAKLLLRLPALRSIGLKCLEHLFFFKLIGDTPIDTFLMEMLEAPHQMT
Nuclear receptor subfamily 1 group I member 2 (Rattus norvegicus), sequence (Q9R1A7 whole entry, looked up): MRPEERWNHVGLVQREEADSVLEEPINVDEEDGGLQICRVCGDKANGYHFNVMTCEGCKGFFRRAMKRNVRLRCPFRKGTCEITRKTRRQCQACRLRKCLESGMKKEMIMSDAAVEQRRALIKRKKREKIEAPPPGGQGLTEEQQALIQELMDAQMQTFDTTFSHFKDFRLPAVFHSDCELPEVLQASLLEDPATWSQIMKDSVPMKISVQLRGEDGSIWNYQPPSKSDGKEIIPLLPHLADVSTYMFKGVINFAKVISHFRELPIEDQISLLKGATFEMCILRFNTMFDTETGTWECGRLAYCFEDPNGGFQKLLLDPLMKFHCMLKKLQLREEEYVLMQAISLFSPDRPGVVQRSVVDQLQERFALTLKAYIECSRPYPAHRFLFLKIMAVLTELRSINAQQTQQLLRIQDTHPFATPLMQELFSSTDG
Vitamin D3 receptor (Homo sapiens), sequence (P11473 whole entry, looked up): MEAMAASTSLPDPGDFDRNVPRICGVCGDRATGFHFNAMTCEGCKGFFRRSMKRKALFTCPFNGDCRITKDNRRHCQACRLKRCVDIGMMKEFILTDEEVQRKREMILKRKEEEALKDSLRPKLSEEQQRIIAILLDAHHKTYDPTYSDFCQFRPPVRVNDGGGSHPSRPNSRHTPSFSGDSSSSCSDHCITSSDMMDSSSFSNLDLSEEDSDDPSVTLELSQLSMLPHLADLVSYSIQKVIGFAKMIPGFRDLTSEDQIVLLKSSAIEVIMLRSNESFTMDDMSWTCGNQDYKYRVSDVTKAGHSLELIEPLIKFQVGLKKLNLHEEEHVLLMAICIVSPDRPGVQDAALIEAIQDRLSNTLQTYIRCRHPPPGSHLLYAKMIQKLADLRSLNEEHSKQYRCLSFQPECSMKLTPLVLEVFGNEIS
Thyroid hormone receptor beta (Homo sapiens), sequence (P10828 whole entry, looked up): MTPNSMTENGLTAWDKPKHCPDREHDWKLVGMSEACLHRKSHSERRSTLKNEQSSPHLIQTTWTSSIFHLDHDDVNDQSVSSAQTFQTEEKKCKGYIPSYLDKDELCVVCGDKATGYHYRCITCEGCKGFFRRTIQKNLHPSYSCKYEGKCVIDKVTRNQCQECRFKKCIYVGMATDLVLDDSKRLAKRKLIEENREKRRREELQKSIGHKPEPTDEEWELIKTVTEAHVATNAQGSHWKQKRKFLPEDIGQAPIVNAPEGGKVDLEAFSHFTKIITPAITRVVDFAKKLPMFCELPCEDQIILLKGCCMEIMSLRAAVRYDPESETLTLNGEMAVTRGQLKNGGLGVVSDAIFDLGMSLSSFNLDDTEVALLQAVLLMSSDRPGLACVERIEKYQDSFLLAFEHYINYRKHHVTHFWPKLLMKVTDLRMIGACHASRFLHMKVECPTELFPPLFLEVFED
Peroxisome proliferator-activated receptor gamma (Homo sapiens), sequence (P37231 whole entry, looked up): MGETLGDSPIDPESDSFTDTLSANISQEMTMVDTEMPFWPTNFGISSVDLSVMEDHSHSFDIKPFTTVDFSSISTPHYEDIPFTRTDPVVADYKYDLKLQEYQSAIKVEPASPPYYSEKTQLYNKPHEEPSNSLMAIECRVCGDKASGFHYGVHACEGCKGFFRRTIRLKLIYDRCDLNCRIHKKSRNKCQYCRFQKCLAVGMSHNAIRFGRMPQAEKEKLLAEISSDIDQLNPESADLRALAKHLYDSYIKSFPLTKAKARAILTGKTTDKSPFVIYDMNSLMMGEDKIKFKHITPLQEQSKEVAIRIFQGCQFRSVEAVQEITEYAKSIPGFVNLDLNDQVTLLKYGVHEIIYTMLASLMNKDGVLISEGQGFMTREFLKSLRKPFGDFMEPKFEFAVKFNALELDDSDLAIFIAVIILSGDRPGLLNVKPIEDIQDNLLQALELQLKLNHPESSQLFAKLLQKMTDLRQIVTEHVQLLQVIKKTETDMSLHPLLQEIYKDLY
Peroxisome proliferator-activated receptor alpha (Homo sapiens), sequence (Q07869 whole entry, looked up, the tested form may be a part): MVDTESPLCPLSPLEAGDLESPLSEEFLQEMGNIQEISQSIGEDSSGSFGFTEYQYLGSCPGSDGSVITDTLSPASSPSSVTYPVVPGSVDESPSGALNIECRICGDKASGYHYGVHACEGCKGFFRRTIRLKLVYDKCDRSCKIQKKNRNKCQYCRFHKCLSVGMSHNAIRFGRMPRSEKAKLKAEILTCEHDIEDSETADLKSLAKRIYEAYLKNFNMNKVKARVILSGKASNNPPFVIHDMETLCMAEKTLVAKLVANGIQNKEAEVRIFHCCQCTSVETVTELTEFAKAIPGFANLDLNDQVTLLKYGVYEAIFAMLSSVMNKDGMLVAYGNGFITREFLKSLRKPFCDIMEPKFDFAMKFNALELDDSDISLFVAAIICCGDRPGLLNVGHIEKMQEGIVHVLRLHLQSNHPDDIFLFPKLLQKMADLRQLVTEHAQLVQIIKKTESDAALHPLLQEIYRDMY

For the molecule `CCO[Si](CCC#N)(OCC)OCC`, the molecule was classed as inactive in experiment [1] and in experiment [15]. The Potency result in experiment [2], in experiment [4], in experiment [5], in experiment [10] and in experiment [13] was “inactive” throughout. Besides, the max response in [3] is -7.96%; in experiment [6], -13.6%; in experiment [7], -7.94% (inactive); in [9], -0.819% (inactive); in experiment [11], -7.54% (inactive); in experiment [12], -14.2% (inactive). For the same molecule, in experiment [14], the max response was -1.9% (inactive). Further, in experiment [8], the activation is 0.629% (inactive).

As for `Cc1ccc(S(=O)(=O)C(I)I)cc1`, the max response in experiment [3] was -69.8%. For the same molecule, the Potency entry in experiment [4] and in [10] was “inactive” throughout. The activation in [16] is 4.66% (inactive); in experiment [8] it was -6% (inactive); in [17], -11.1% (inactive). For the same molecule, in experiment [15], the outcome was inactive.

`C=CC(=O)OCC(C)OCC(C)OCC(C)OC(=O)C=C` (centres undefined): the max response was 41.6% in [18]; -8.39% in experiment [3]; -20.7% in [6]; 10.6% (inactive) in experiment [7]; -2.39% (inactive) in [9]; -8.01% (inactive) in experiment [11]. Also, the max response in [14] is -2.64% (inactive). For the same molecule, the Potency result in experiment [2], in experiment [5], in experiment [10] and in experiment [13] was “inactive” throughout. Moreover, the molecule was classed as inactive in experiment [19] and in [15]. Besides, the activation is 0.712% (inactive) in [16] and -0.0895% (inactive) in experiment [17].

For the molecule `CC(C)(C)c1cc(C(C)(C)C)c(O)c(C(C)(C)C)c1`, the max response in [18] was 12%; in experiment [3], -17.5%; in experiment [11], 8.43% (inactive); in [12], -4.45% (inactive); in experiment [14] it was -4.2% (inactive). The Potency entry in experiment [2], in experiment [5], in experiment [10] and in experiment [13] was “inactive” throughout. For the same molecule, the Potency in experiment [4] was 0.794 µM (active). The activation in experiment [16] was 3.15% (inactive); in experiment [17], -0.208% (inactive). Moreover, the call in experiment [15] was inactive.

For the molecule `C#CCOC(=O)[C@@H](C)Oc1ccc(Oc2ncc(Cl)cc2F)cc1`, the max response was 41.4% in experiment [18]; -11.8% in [3]; -4.05% in experiment [6]; -3.03% (inactive) in [7]; -0.41% (inactive) in experiment [9]; -3.32% (inactive) in [11]. Further, the max response in [14] was -2.33% (inactive). For the same molecule, the molecule was called inactive in experiment [1], in experiment [19] and in [15]. Further, the Potency result in experiment [2], in [20], in experiment [4], in [10] and in [13] was “inactive” in each case. The values for the activation in experiment [16] and in experiment [17] were -3.45% (inactive) and -1.36% (inactive), respectively.

`CC(=O)CC(=O)Nc1ccccc1C`: the call in experiment [1] and in experiment [19] was inactive. Moreover, the Potency entry in experiment [20], in experiment [4], in [5] and in [13] was “inactive” each time. Further, the max response in experiment [3] was 16.5%; in experiment [6], 14.1%; in experiment [7], -30.4% (inactive); in [9] it was -0.992% (inactive); in experiment [11] it was -6.37% (inactive); in experiment [12], -10.9% (inactive). For the same molecule, the activation in experiment [16] is -0.568% (inactive); in experiment [8] it was -0.183% (inactive); in [17], 3.12% (inactive).

Regarding `CCCCC(CC)COP(=O)(O)OCC(CC)CCCC` (centres undefined), the max response in [18] is -17.6%; in experiment [6] it was -7.8%; in experiment [9], 10.3% (inactive); in [11], -10.7% (inactive); in experiment [12], -5.86% (inactive); in experiment [14] it was 0.935% (inactive). Further, the Potency result in [20], in [5], in [10] and in experiment [13] was “inactive” each time. Further, the result in [19] was inactive. Further, in [17], the activation was -0.89% (inactive).

The values are drawn from PubChem BioAssay (NCATS).
